Furin inhibitor = blocks human furin protease activity | AID 463115 | 0.061% of 220,000 active | inhibition, % at 20 µM or 30 µM | purified furin, fluorogenic substrate cleavage | P09958; in the data active = inhibition above about 25%
Efa HMGR inh = blocks class II HMG-CoA reductase of Enterococcus faecalis | purified E. faecalis HMGR, NADPH absorbance 340 nm kinetic | inhibition, % at 10 µM | 0.41% of 190,000 active | AID 1066;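 active = inhibition above a set limit, the median over all tested compounds plus 3 SD, cut at about 9.5% in these data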;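 note: enzyme runs in reverse so mevalonate oxidation gives rising NADPH absorbance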
EP2 antag = blocks the human prostaglandin E2 receptor EP2. P43116. 0.52% of 260,000 active. inhibition, % at 25 µM. AID 1422. C6 glioma cells expressing human EP2, cAMP TR-FRET; cells stimulated with saturating PGE2;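 active = percent inhibition above 40 after rounding to a whole number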;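 note: rat C6 glioma host cells with rolipram phosphodiesterase inhibitor present; the protocol text gives 20 µM as final concentration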
Target sequence (P43116 whole entry, looked up): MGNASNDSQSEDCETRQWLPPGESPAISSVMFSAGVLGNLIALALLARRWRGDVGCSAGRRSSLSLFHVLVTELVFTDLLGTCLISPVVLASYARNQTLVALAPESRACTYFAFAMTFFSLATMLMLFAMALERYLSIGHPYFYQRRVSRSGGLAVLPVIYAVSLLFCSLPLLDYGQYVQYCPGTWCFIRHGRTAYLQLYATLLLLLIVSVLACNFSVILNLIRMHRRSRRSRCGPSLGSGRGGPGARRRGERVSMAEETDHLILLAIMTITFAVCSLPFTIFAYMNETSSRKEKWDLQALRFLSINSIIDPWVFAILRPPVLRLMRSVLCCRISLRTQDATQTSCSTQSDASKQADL
m-calpain inh = blocks pig calpain II enzyme activity | AID 1236 | 0.37% of 220,000 active | purified calpain II, fluorogenic peptide substrate, 30 min | inhibition, % at 16 µM;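 active = inhibition above about 50%, limit read from the data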
EP2 mod = modulates human prostaglandin E2 receptor EP2 signaling; P43116; EP2-expressing cells, cAMP HTRF FRET, PGE2 co-stimulation; induction, % at 25 µM; 0.83% of 260,000 active;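 active = compounds whose cAMP rise, as percent of the full-agonist control response, exceeds 60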;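 note: rat C6 glioma line stably carrying human EP2 under a CMV promoter; the protocol text gives 20 µM as final concentration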
EP2 confirm = human EP2 receptor cAMP induction, negative in counter-screens; C6 glioma EP2 cells, cAMP HTRF induction; plus low (about EC15) PGE2 agonist; 47% of 1,300 active; shares compounds with EP2 mod; calls only at 20 µM (by protocol);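 active = cAMP induction above 50% in the main assay while under 30% in all four parallel counter assays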;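 note: rat C6 glioma cells stably expressing human EP2 receptor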
Numbers stand for hits; – = inactive; · = no result shown; + = active, no number. The list is not random: actives were taken first. Their share in the collection is about 1.9%.

SMILES	Furin inhibitor	Efa HMGR inh	EP2 antag	m-calpain inh	EP2 mod	EP2 confirm
CS(=O)(=O)N(CC(=O)N1CCCC1)c1ccc(F)c(Cl)c1	·	·	–	·	–	·
CCOC(=O)c1c(NC(=O)CSc2ncnc3[nH]ncc23)sc2c1CCC(C)C2 (stereo not drawn)	–	–	–	–	66.1	–
Cc1cnc(C(=O)NCC2CCN(c3ccc(S(=O)(=O)N(C)C)cc3)CC2)cn1	·	·	–	·	–	·
COCCN(CCOC)C(=O)CSc1nnc2c(n1)[nH]c1ccccc12	·	·	–	·	–	·
Cc1nn2c(N3CCCC3)cc(C(C)C)nc2c1-c1ccccc1	–	–	–	–	75.4	+
Nn1cnc2c(c1=O)C1(CCCCC1)Cc1ccccc1-2	–	–	–	–	73	–
Cc1cccc(OCC(=O)Nc2ccccc2N2CCCCC2)c1	–	–	–	–	–	·
Cc1ccc(N(Cc2ccccc2)Cc2ccccc2)cc1	·	·	–	·	–	–
COC(=O)CSc1nc(Cc2ccccc2)nc2ccccc12	–	–	–	–	67	+
CCOC(=O)C1=C(N)OC(C)=C(C#N)C1c1ccco1 (stereo not drawn)	–	–	–	–	–	–
CC(C)=N/N=C(\N)SCc1ccccc1	–	·	–	–	–	·
CN(Cc1cc(Br)cc(Br)c1O)Cc1c(O)ccc2ccccc12	·	·	–	·	62	–
Cc1c(OCc2ccccc2)c(=O)ccn1Cc1ccc(Cl)cc1	–	–	–	–	67.1	–
c1ccc2c(CNCC3CCCO3)cccc2c1 (stereo not drawn)	·	·	–	·	–	·
Cc1cc(C)c(O)c(Cc2cccc(Cc3cc(C)cc(C)c3O)c2O)c1	·	·	–	·	–	·
Cc1ccc2cc(C(c3nnnn3C3CCCC3)N3CCC(C)CC3)c(=O)[nH]c2c1 (stereo not drawn)	·	·	–	·	–	·
COc1ccc2cc(CN(CC3CCCO3)C(=S)Nc3ccc(F)cc3)c(=O)[nH]c2c1 (stereo not drawn)	·	·	–	·	–	·
Cc1cccc(/C=C/c2nc3ccccc3c(=O)n2Cc2ccccc2)c1	–	–	–	–	69.1	+
Cc1nc(NCc2ccco2)c(C#N)c2c1COC(C)(C)C2	–	–	–	–	–	·
CCn1c(COc2cccc(C)c2)nnc1SCC(=O)N1CCC(C)CC1	·	·	–	·	–	·
Nc1cc(=O)[nH]c(=O)n1Cc1ccccc1	–	–	–	–	–	·
CCN(Cc1cc(Cl)cc(C)c1O)Cc1c(O)ccc2ccccc12	·	·	–	·	–	–
CCOC(=O)CSc1nc(-c2ccccc2)nc2ccccc12	–	–	–	–	70	+
CCNC(=S)N(CCc1cccc(C)c1)Cc1cc2cc(C)c(C)cc2[nH]c1=O	·	·	–	·	–	·
O=C1CCc2cc(S(=O)(=O)Nc3ccc(Cc4ccncc4)cc3)ccc2N1	·	·	–	·	–	·
SMILES	Furin inhibitor	Efa HMGR inh	EP2 antag	m-calpain inh	EP2 mod	EP2 confirm
Cc1ccc(/C=N/N(Cc2ccccc2)c2ccccc2)o1	–	–	–	–	69	+
COC(=O)c1cc(Br)c(=O)n(-c2nccs2)c1	–	–	–	–	65.2	–
CC1=C/C(=C(/c2ccc(O)c(C)c2)c2ccccc2C(=O)O)C=CC1=O	·	·	–	·	–	–
COc1ccccc1NC(=O)c1cc2cc(Br)cc(Br)c2oc1=N	·	·	–	·	–	·
CCOC(=O)C(C)Sc1nc(-c2ccccc2)nc2ccccc12 (stereo not drawn)	–	–	–	–	87	+
CC(=O)O[C@H]1CC[C@@]2(C)C(=CC[C@@H]3[C@H]4CC[C@@H]([C@H](C)C(=O)O)[C@]4(C)CC[C@H]32)C1	·	·	–	·	–	·
CN(Cc1ccccc1)c1nc2c(c(=O)[nH]c(=O)n2C)n1Cc1ccccc1Cl	–	–	–	–	77	+
COc1cccc2cc(/C(=N/O)c3ccccc3)oc12	–	–	–	–	68	+
COc1ccccc1N(C(=O)NCc1ccccc1)C1=NCC(C)S1 (stereo not drawn)	–	–	–	–	68.7	+
Cc1cc(C)c2c(N)c(C(=O)Nc3ccc(N(C)C)cc3)sc2n1	·	·	–	·	–	·
Cc1sc(N)c(C(=O)c2ccccc2)c1C	–	–	–	–	–	·
COc1ccc(C2/C(=C(/O)c3ccc(OC)c(OC)c3)C(=O)C(=O)N2C)cc1 (stereo not drawn)	·	·	–	·	–	·
CCOC(=O)c1c(NC(=O)c2ccn(CC)n2)sc2c1CCCC2	–	–	–	–	–	–
CCn1c(=O)c2c(nc(SCc3c(F)cccc3Cl)n2C)n(C)c1=O	·	·	–	·	–	·
CCOc1ccc(-n2c3nc4ccccc4nc3c3c(=O)n(Cc4ccco4)cnc32)cc1	–	·	·	·	·	·
Cc1ccc(NC(=O)c2ccco2)c(NC(=O)c2ccccc2)c1	·	·	–	·	–	·
CCS(=O)(=O)N1CCC2(CC1)CC(=O)c1cc(C)ccc1O2	·	·	·	·	–	·
Cc1occc1-c1nn(C2CCN(C(=O)CC3CCCC3)CC2)c(=O)o1	·	·	–	·	–	·
CCOC(=O)c1cc2sc(C)cc2n1CC(=O)NC(C)(C)C	·	·	–	·	–	·
N#Cc1ccc2ccn(CC(N)=O)c2c1	·	·	–	·	–	·
Cc1sc(NC(=O)CN2CCOCC2)c(C(=O)c2ccccc2)c1C	–	–	–	–	69.0	–
CCOC(=O)Cc1csc(NC(NC(=O)CC)(C(F)(F)F)C(F)(F)F)n1	–	–	–	–	65.2	–
CSc1nc2nccc(-c3ccc(Oc4ccccc4)cc3)n2n1	–	–	–	–	–	·
CCOC(=O)c1c(NC(=O)Cc2cccs2)sc(C)c1C	–	–	–	–	62.2	–
CCOc1nc(-c2ccccc2O)nc2ccccc12	–	–	–	–	81.4	+
SMILES	Furin inhibitor	Efa HMGR inh	EP2 antag	m-calpain inh	EP2 mod	EP2 confirm
COC(=O)c1c(NC(=O)Cc2cccs2)sc2c1CCC(C)C2 (stereo not drawn)	–	–	–	–	–	–
Cc1cccc(C)c1NC(=O)CSc1nnc(Cn2nnc(-c3ccccc3)n2)n1-c1ccccc1	–	–	–	–	74	–
CC(CC(=O)O)(CC(=O)O)C(=O)O	·	·	–	·	–	–
CC(NC(=O)CCCCCCN1C(=O)c2ccccc2C1=O)c1ccc2c(c1)CCCC2 (stereo not drawn)	–	–	–	–	–	·
CCOC(=O)c1c(NC(=O)CN2CCCCC2)sc(C)c1C	–	–	–	–	67.0	+
COC(=O)C(C)Sc1ncnc2c1nnn2-c1ccc(F)cc1 (stereo not drawn)	–	–	–	–	–	–
Clc1ccccc1CN(CCCn1ccnc1)Cc1cnc[nH]1	·	·	–	·	–	·
O=C(Oc1ccccc1-c1nnco1)c1ccccc1	–	–	–	–	–	·
CCOC(=O)C(Cc1ccccc1)(NC(C)=O)C(=O)OCC	–	–	–	–	84.8	–
CCOC(=O)CSc1nc(Cc2ccccc2)nc2ccccc12	–	–	–	–	70	+

Compound activity deposited in PubChem BioAssay by several laboratories.
